Here are results for eleven molecules from PubChem BioAssay (NCATS).

Assay [1] is described as follows: Quantitative High-Throughput drug screen in 47 multiple myeloma cell lines against the NCATS MIPE library collection: KMS28BM_JCRB cell viability assay (AID 1919874). Note: nearly all actives have a fitted effect of over 35% in size. Note: potency is the fitted concentration of half-maximal effect. The gist of the method:
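ATP-based CellTiter-Glo luminescence after 48 h drug exposure (37 °C, 5% CO2) of 500 myeloma cells per well. DMSO-only wells set 100% viability, media-only wells 0%; MIPE 4.0 library added by pin tool.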

Assay [2] is described as follows: qHTS drug screen for cell cycle checkpoint inhibitors in PARPi-resistant BRCA-mutant ovarian cancer cell lines. (AID 1963452; calls by dose curve). Particulars: PEO1/OlaR viability, CellTiter-Glo luminescence, 96 h, stronger effect = lower value. The gist of the method:
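PEO1, PEO4 and PEO1/OlaR ovarian cancer cells, 600 per well, exposed 96 h at 37C to a dilution series. Viability read by CellTiter-Glo luminescence, normalized to DMSO and empty wells; activity summarized as Z-AUC.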
(qHTS replaces the single test concentration by a dilution series.)

Setting [3] is: measured here: PEO1 parental Z-AUC.

Inconclusive results are not listed. Activity calls are given as the source filed them. Unless noted, calls come from the whole dose curve; as a rule, active = well fitted cell-killing curve with a large enough effect; inconclusive = small, poorly fitted or top-dose-only effect, or effect the other way; inactive = no such curve, though single readings can be large or run the other way.

Take `C[C@@H](Oc1ccc2[nH]nc(C=Cc3cnn(CCO)c3)c2c1)c1c(Cl)cncc1Cl`: in assay [1], the Potency was 1.18 µM (active).

On to `COc1cc(C=CC(=O)CC(=O)C=Cc2ccc(O)c(OC)c2)ccc1O`, for which the Potency in assay [1] was 10.8 µM (active).

With `C#C[C@]1(O)CC[C@@H]2[C@@H]3CCc4cc(O)ccc4[C@H]3CC[C@@]21C`, the Potency in assay [1] is 4.69 µM (active).

On to `Nc1nc(N)c2nc(-c3cccc(O)c3)c(-c3cccc(O)c3)nc2n1`, for which the Potency in assay [1] was 20.9 µM (active). The Z-AUC is 0.00904 (inactive) in assay [2], 1.16 in assay [2] (setting [3]) and 0.781 in assay [2] (measured here: PEO4 Z-AUC).

In the case of `C[N+](C)([O-])CCNc1ccc(NCC[N+](C)(C)[O-])c2c1C(=O)c1c(O)ccc(O)c1C2=O`, the Potency entry in assay [1] was “inactive”. The figures for the Z-AUC in assay [2], in assay [2] (setting [3]) and in assay [2] (measured here: PEO4 Z-AUC) were 0.909 (inactive), -0.431 and 0.857, respectively.

For `Cc1ccc2nc(NCCN)c3ncc(C)n3c2c1`, the Potency in assay [1] is 6.62 µM (active). The Z-AUC is 0.876 (inactive) in assay [2], 0.537 in assay [2] (setting [3]) and 1.09 in assay [2] (measured here: PEO4 Z-AUC).

Regarding `CC(N[C@H]1CCCC[C@H]1NC(=O)c1ccc(Cl)cc1)c1cccc2ccccc12` (stereo not given in full), the Potency in assay [1] was 18.7 µM (active). Also, the Z-AUC in assay [2] was 0.148 (inactive); in assay [2] (setting [3]), 0.0458; in assay [2] (measured here: PEO4 Z-AUC), 0.472.

Consider `COc1cc(C[C@@H](CO)[C@H](CO)Cc2ccc(O)c(OC)c2)ccc1O`, for which, in assay [1], the Potency entry is “inactive”. In addition, the Z-AUC was 0.833 (inactive) in assay [2], 0.526 in assay [2] (setting [3]) and 0.516 in assay [2] (measured here: PEO4 Z-AUC).

As to `CC(C)c1cc(C(C)C)c(CC(=O)NS(=O)(=O)Oc2c(C(C)C)cccc2C(C)C)c(C(C)C)c1`, the Potency result in assay [1] is “inactive”. In addition, the results for the Z-AUC in assay [2], in assay [2] (setting [3]) and in assay [2] (measured here: PEO4 Z-AUC) were 0.134 (inactive), 0.546 and 1.13, respectively.

Consider `Nc1ccc(C(=O)Nc2cccc(-c3nc(N4CCOCC4)c4oc5ncccc5c4n3)c2)cn1`, for which the Potency in assay [1] was 26.4 µM (active). Also, the figures for the Z-AUC in assay [2], in assay [2] (setting [3]) and in assay [2] (measured here: PEO4 Z-AUC) were 0.0788 (inactive), -0.164 and 0.731, respectively.

As for `COc1cc(C(C)C)c(Oc2cnc(NC(CO)CO)nc2N)cc1I`, in assay [1], the Potency result is “inactive”. For the same molecule, the Z-AUC in assay [2] was 0.743 (inactive); in assay [2] (setting [3]) it was 1.44; in assay [2] (measured here: PEO4 Z-AUC), 1.02.
